This is an account of results in PubChem BioAssay (NCI).

The panel holds about 79,000 compounds, 15% with a hit somewhere; the sample as a whole holds those more often. Unmarked numbers belong to inactive results. Activity calls are given as the source filed them. Cut-off read from the data, not from the text of the source: active = growth inhibition above about 70%; inactive = the rest.

The nature of the experiment: NCI Yeast Anticancer Drug Screen. Data for the mec2-1 strain (AID 157). As to conditions: S. cerevisiae mec2-1 strain, at 50.0 µM (retest, dose inferred, filed as 5.0), stronger effect = higher value. An outline of the steps: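 Using mec2-1 yeast: add compound, measure growth, express inhibition versus vehicle-treated cultures.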
Regarding `CCOC(=O)c1csc(=S)[nH]1`, the growth inhibition is 32%.
To `CC(=O)[O-].O=C(N/N=C/c1ccccc1[O-])c1ccccc1.[Zn+2]` belongs 89% (active); to `Clc1ccc(C(CCOc2ccccc2Br)Cn2ccnc2)c(Cl)c1` (stereo not drawn), 99% (active); to `CCCC(C)C/C(C)=C\C(C)(C)C1CC(=O)N(CC)C1=O` (stereo not drawn), 89% (active).
For `CSC(SC)=C1C(=O)NC(Cc2ccccc2)C1=O` (stereo not drawn), the growth inhibition is 35%.
As to `CCCCCCSc1nc2ccc(N=Cc3ccccc3O)cc2s1`, the growth inhibition was 91% (active).
Take `Cc1cc(C(=O)O)c(C)c2c1sc1ccccc12`: the growth inhibition was 79% (active).
Consider `O=C(Nc1ccc(Cl)cc1)Nc1nnc2nc(C(C(=O)/C=C/c3ccccc3)c3nc4nnc(NC(=O)Nc5ccc(Cl)cc5)n4[nH]c3=O)c(=O)[nH]n12`, for which the growth inhibition is -3%.
For `O=c1c(SSc2coc3ccccc3c2=O)coc2ccccc12`, the growth inhibition is 96% (active).
Regarding `C[n+]1c(/C=C/c2ccc(N3CCCC3)cc2)sc2ccccc21`, the growth inhibition was 99% (active).
For the molecule `CCC(C(c1ccc(Cl)cc1)c1ccc(Cl)c(Cl)c1)[N+](=O)[O-]` (stereo not drawn), the growth inhibition was 17%.
Regarding `O=C1OC(C2OC(=O)C(=O)C2C(=O)c2ccc([N+](=O)[O-])cc2)C(C(=O)c2ccc([N+](=O)[O-])cc2)C1=O` (stereo not drawn), the growth inhibition is 44%.
Next, `O=[N+]([O-])c1ccc(O)c(C2CCCCC2)c1`: 99% (active).
To `O=C1c2ccccc2C(=O)N1/N=C\c1ccccc1[N+](=O)[O-]` belongs 41%; to `CC(C)(C)C(=O)CC(=O)C(F)(F)C(F)(F)C(F)(F)F.CC(C)(C)C(=O)CC(=O)C(F)(F)C(F)(F)C(F)(F)F.CC(C)(C)C(=O)CC(=O)C(F)(F)C(F)(F)C(F)(F)F.[Gd]`, 85% (active); to `Oc1ccc(N=Nc2ccccc2)cc1`, 99% (active).
Turning to `Cc1cc(NC(=S)SCc2ccc(F)cc2)ccc1Br`, the growth inhibition is 100% (active).
Take `OC(CN1CCc2ccccc2C1)c1ccc2ccccc2c1` (stereo not drawn): the growth inhibition is 58%.
Regarding `O=C1C=C/C(=C(/c2ccc(O)c(O)c2)c2ccccc2S(=O)(=O)O)C=C1O`, the growth inhibition is -25%.
In the case of `Cc1cc(N)c2cc(NC(=O)Nc3ccc4nc(C)cc(N)c4c3)ccc2n1`, the growth inhibition was 99% (active).
For `CC(=O)N/N=C1/CC[C@@]2(C)C(=CC[C@H]3C4CCC(C(C)CCCC(C)C)[C@@]4(C)CCC32)C1(C)C` (stereo partly drawn), the growth inhibition was 83% (active).
For the molecule `Cc1ncn(-c2ccccc2O)c1C`, the growth inhibition is -20%.
Next, `Oc1ccc(-c2nnc(-c3ccccc3)nn2)cc1`: -53%.
